Most compounds without a hit are left out; they make up all but 4.9% or so of the library.
OTUD3 inh – inhibitors of human OTUD3 deubiquitinase; inhibition, % at 25 µM; AID 1645858, 2021; OTU domain-containing protein 3 (Homo sapiens), Q5T2D3; purified OTUD3, Ub-rhodamine fluorescence, 2 h; 47,000 compounds, 0.7% hits
USP10 block – inhibitors of human USP10 deubiquitinase | Ubiquitin carboxyl-terminal hydrolase 10 (Homo sapiens), Q14694 | purified USP10, Ub-rhodamine fluorescence, 60 min | inhibition, % at 20 µM | 47,000 compounds, 1.1% hits
UCHL1 inh – inhibitors of human UCHL1 deubiquitinase | purified UCHL1, Ub-rhodamine cleavage fluorescence | AID 1645859, 2021 | 47,000 compounds, 0.2% hits | inhibition, % at 20 µM
USP7 inh – inhibitors of human USP7 deubiquitinase | 47,000 compounds, 0.3% hits | purified USP7, Ub-rhodamine cleavage fluorescence | inhibition, % at 20 µM | Ubiquitin carboxyl-terminal hydrolase 7 (Homo sapiens), Q93009
USP8 block – inhibitors of human USP8 deubiquitinase | purified USP8, Ub-rhodamine cleavage fluorescence, 30 min | 47,000 compounds, 4.2% hits | inhibition, % at 20 µM
Numbers without * were called inactive. No stated cut-off is given here; in the data, active means inhibition above about 30%; inactive means the rest.

What do the screens show for `Cc1c(Cl)ccc2c(=O)c3c([nH]c12)CCN(CC(=O)NCc1ccc2c(c1)OCO2)C3`?
OTUD3 inh: 29; USP10 block: -15; UCHL1 inh: -165; USP7 inh: -163; USP8 block: 46*

What do the screens show for `O=C(Cn1c(=O)[nH]c2ccccc2c1=O)N1CCN(c2ccccc2F)CC1`?
OTUD3 inh: 9; USP10 block: 1; UCHL1 inh: 1; USP7 inh: 2; USP8 block: 18

What do the screens show for `CC(C)c1ccc(NC(=O)c2cc(-c3cccnc3)n[nH]2)cc1`?
OTUD3 inh: -1; USP10 block: 7; UCHL1 inh: 2; USP7 inh: 12; USP8 block: 97*

How did CCc1ccccc1NC(=O)CCn1nc(C)c(S(=O)(=O)N2CCOCC2)c1C do in these assays?
OTUD3 inh: -2; USP10 block: 1; UCHL1 inh: -4; USP7 inh: 1; USP8 block: -7

Results for Cc1nn(-c2ccccc2)c2[nH]c(=O)c(CNC3CCCCC3)cc12 ?
OTUD3 inh: 0; USP10 block: 1; UCHL1 inh: 0; USP7 inh: 3; USP8 block: 1

Results for COc1ccc(OCc2nn3c(-c4ccccc4Cl)nnc3s2)cc1 ?
OTUD3 inh: 14; USP10 block: 14; UCHL1 inh: 0; USP7 inh: 4; USP8 block: -28

How did Cc1nccc(-c2ccc3c(c2)OCO3)n1 do in these assays?
OTUD3 inh: 0; USP10 block: 1; UCHL1 inh: 1; USP7 inh: 1; USP8 block: 12

What do the screens show for `Cc1cccc(CS(=O)(=O)c2cn(CC(=O)N3CCCC3)c3ccccc23)c1`?
OTUD3 inh: -12; USP10 block: 1; UCHL1 inh: -1; USP7 inh: -4; USP8 block: -15

What do the screens show for `CC(NC(=O)c1cc2c(=O)n(C)ccc2n1C)c1ccccc1` (stereo unspecified)?
OTUD3 inh: 7; USP10 block: 3; UCHL1 inh: 3; USP7 inh: 3; USP8 block: 45*

Results for Clc1ccc2oc(-c3cccs3)nc2c1 ?
OTUD3 inh: -2; USP10 block: 5; UCHL1 inh: -1; USP7 inh: -32; USP8 block: 2

How did Cc1ccc(NC(=O)Cn2c3ncccc3c(=O)n2-c2ccccc2)cc1 do in these assays?
OTUD3 inh: -5; USP10 block: 2; UCHL1 inh: -1; USP7 inh: 5; USP8 block: 2

How did Cc1ccc(-c2c3c(=O)n(C)c(=O)n(C)c3cn2-c2ccc3c(c2)OCCO3)cc1 do in these assays?
OTUD3 inh: -17; USP10 block: -1; UCHL1 inh: 2; USP7 inh: -3; USP8 block: 63*

What do the screens show for `Cc1ccccc1NC(=O)CSc1nnc2ccc(C(=O)NCc3ccccc3)cn12`?
OTUD3 inh: -2; USP10 block: -1; UCHL1 inh: -3; USP7 inh: -5; USP8 block: 45*

Results for COc1ccc(-c2nc(-c3cccc(-c4ccnn4C)c3)no2)cc1 ?
OTUD3 inh: 11; USP10 block: -1; UCHL1 inh: 0; USP7 inh: 5; USP8 block: 4

What do the screens show for `Cc1sc(NC(=O)C2CCCCC2)nc1-c1ccccc1`?
OTUD3 inh: 6; USP10 block: 8; UCHL1 inh: 5; USP7 inh: 6; USP8 block: -15

How did Cc1cc(N2CCC(NS(=O)(=O)Cc3ccccc3)C2=O)ccc1F (stereo unspecified) do in these assays?
OTUD3 inh: -1; USP10 block: 0; UCHL1 inh: -5; USP7 inh: -5; USP8 block: -4

Results for CC(C(=O)Nc1ccc(F)cc1)n1cnc2nc(N3CCCCC3)ncc2c1=O (stereo unspecified) ?
OTUD3 inh: -57; USP10 block: -4; UCHL1 inh: -1; USP7 inh: -7; USP8 block: 32*

Results for CC(C)=CCC[C@](C)(O)[C@H]1CC[C@]2(C)[C@@H]1CC[C@@H]1[C@@]3(C)CC[C@H](O)C(C)(C)[C@@H]3CC[C@]12C ?
OTUD3 inh: 6; USP10 block: 17; UCHL1 inh: 6; USP7 inh: 10; USP8 block: 9

What do the screens show for `CCOc1ncccc1C(=O)Nc1ccnn1Cc1ccc(C)s1`?
OTUD3 inh: 7; USP10 block: 5; UCHL1 inh: 4; USP7 inh: -11; USP8 block: 2

How did CCOc1cc(N2CCOCC2)c(OCC)cc1NC(=O)c1cc2c(s1)CCC2 do in these assays?
OTUD3 inh: 12; USP10 block: 30; UCHL1 inh: 20; USP7 inh: 17; USP8 block: 50*

Results for Cc1ccc(NC(=O)c2noc3c2CCc2sccc2-3)nc1 ?
OTUD3 inh: -11; USP10 block: 4; UCHL1 inh: -6; USP7 inh: 1; USP8 block: 47*

What do the screens show for `CCOC(=O)C1CCN(C(=O)c2ccc3c(c2)NC(=O)C2CCCN32)CC1` (stereo unspecified)?
OTUD3 inh: -11; USP10 block: 5; UCHL1 inh: 13; USP7 inh: -6; USP8 block: 93*

Results for Cc1cccc(NC(=O)NCCc2c(C)nn(C)c2C)c1C ?
OTUD3 inh: 12; USP10 block: 2; UCHL1 inh: 2; USP7 inh: 8; USP8 block: 19

How did O=C(NCc1ccc(Cl)cc1)Nc1cccc2ccccc12 do in these assays?
OTUD3 inh: 7; USP10 block: 4; UCHL1 inh: 4; USP7 inh: 5; USP8 block: 95*

What do the screens show for `Cc1cc(=O)n(CC(=O)NCc2ccc(F)cc2)c(N2CCOCC2)n1`?
OTUD3 inh: -3; USP10 block: 0; UCHL1 inh: -3; USP7 inh: -20; USP8 block: 2

What do the screens show for `Cc1ccc(S(=O)(=O)N2C[C@@H]3C[C@H](NC(=O)c4cccnc4)[C@H]2C3)cc1C`?
OTUD3 inh: -13; USP10 block: -5; UCHL1 inh: -4; USP7 inh: -6; USP8 block: -11

How did COc1cc(/C=C/C(=O)OCC(=O)Nc2ccc([N+](=O)[O-])cc2OC)ccc1O do in these assays?
OTUD3 inh: 47*; USP10 block: 51*; UCHL1 inh: 24; USP7 inh: 34*; USP8 block: 55*

How did Cc1cccc(-n2nnc3c(=O)n(CC(=O)Nc4ccc5c(c4)OCCO5)cnc32)c1 do in these assays?
OTUD3 inh: -7; USP10 block: 12; UCHL1 inh: -1; USP7 inh: 6; USP8 block: 8

What do the screens show for `CC[C@@H](C(=O)[C@@H](C)[C@@H](O)[C@H](C)CCc1ccc(C)c(O)c1C(=O)O)[C@@H]1O[C@](CC)([C@H]2CC[C@](O)(CC)[C@H](C)O2)C[C@@H]1C`?
OTUD3 inh: 13; USP10 block: 60*; UCHL1 inh: 2; USP7 inh: 23; USP8 block: 16
